This note sets out measurements from PubChem BioAssay (NCATS).

Experiment [1] is described as follows: Cell Viability - LYMP1-002 - Assay at 16 hr (AID 948).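 Note: 0% = DMSO alone and full effect = 92 µM tetraoctylammonium bromide.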 The procedure, abridged:
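In this qHTS, lymphoblastoid LYMP1-002 cells (human) receive compounds for 16 hr at 37 C. Viability is taken from CellTiter-Glo ATP luminescence, and AC50 derives from standard Hill fits.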

Experiment [2] in a line: MultiTox-Fluor Cytotoxicity Assay - LYMP1-002 - Dead Cells (AID 960).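 Note: 0% = DMSO and 100% = tetraoctylammonium bromide; nearly all actives have a fitted effect of over 60% in size.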 The procedure, abridged: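 Human lymphoblastoid LYMP1-002 cells, 2500/well, treated 16 h at 37 C; dead-cell protease cleavage of bis-AAF-R110 read by fluorescence (485/520); normalized to DMSO and 15 uM tetraoctylammonium bromide; AC50 from Hill fit.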
The nature of experiment [3]: Cell Viability - LYMP2-009 (AID 968).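 Note: series mostly up to about 92 µM; 0% = DMSO alone and the full-kill end = tetraoctylammonium bromide at 92 µM; nearly all actives have a fitted effect of over 55% in size.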
Experiment [4] can be described thus: Cell Viability - LYMP2-017 (AID 972). Note: series mostly up to about 92 µM; % is set by controls: 0 for no effect and ±100 for the full control effect; nearly all actives have a fitted effect of over 55% in size. In a few lines:
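LYMP2-017 human lymphoblastoid cells (2500/well) settled 5 hr at 37 C, then exposed to compound 24 hr at 37 C in complete medium. Viability taken as intracellular ATP by CellTiter-Glo luminescence after 30 min at RT; AC50 from Hill fits.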

A short description of experiment [5]: Cell Viability - LYMP2-016 (AID 984). Note: % is set by controls: 0 for no effect and ±100 for the full control effect; nearly all actives have a fitted effect of over 55% in size. The procedure, abridged:
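Concentration-dependent ATP depletion measured in LYMP2-016 lymphoblastoid cells, 24 h, 37 C; luciferase-based luminescent detection; Hill-equation AC50.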

For experiment [6], the target named is Glucocorticoid receptor (Homo sapiens) (UniProt P04150). As to the kind of experiment: qHTS assay for small molecule agonists of glucocorticoid receptor signaling (AID 588532; active = well fitted curve in the direction sought with a large enough effect in the signal ratio, with a control signal flat; the % refers to the signal ratio;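 note: 100% = dexamethasone at 0.1 µM and 0% = DMSO only wells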). The conditions noted are these: HeLa MMTV-bla, beta-lactamase ratio, agonist, 18 h; stronger effect = higher value; percent of dexamethasone control, DMSO zero. In a few lines:
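Using MMTV-bla HeLa cells in medium with 1% stripped FBS and 25 mM HEPES, compounds were titrated and incubated overnight-length (18 h). Beta-lactamase cleavage of CCF4 was quantified by dual-emission fluorescence.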
(In qHTS, concentration-response curves come from the screen itself.)

Experiment [7] can be described thus: qHTS assay for small molecule antagonists of peroxisome proliferator-activated receptor delta signaling (AID 588535).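 Note: cells co-treated with a PPAR-delta agonist as stimulator during compound exposure.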 The conditions noted are these: HEK293T PPARd-UAS-bla, beta-lactamase FRET ratio, 18 h; 460 nm channel. The procedure, abridged: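 HEK293T PPAR-delta-UAS-bla cells, 4000/well, 2% charcoal/dextran FBS; 5 h 37 C; cpd titration; 18 h 37 C; CCF4 2 h RT; FI 460/530 nm; Hill fit → IC50, efficacy.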

For experiment [8], the target named is Vitamin D3 receptor (Homo sapiens) (UniProt P11473). As to the kind of experiment: qHTS assay for small molecule agonists of vitamin D receptor signaling (AID 588543; calls by dose curve;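 note: 0% = DMSO basal and 100% = reference agonist control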). In a few lines: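 Measured: β-lactamase reporter activity (CCF4, 405 nm excitation, 460/530 nm emission) in HEK293T VDR-UAS-bla cells after 16 h compound exposure at 37 °C. Normalization against 50 nM 1α,25-dihydroxyvitamin D3 and DMSO; Hill-fit EC50.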
Chain of Vitamin D3 receptor (Homo sapiens) (P11473 whole entry, looked up): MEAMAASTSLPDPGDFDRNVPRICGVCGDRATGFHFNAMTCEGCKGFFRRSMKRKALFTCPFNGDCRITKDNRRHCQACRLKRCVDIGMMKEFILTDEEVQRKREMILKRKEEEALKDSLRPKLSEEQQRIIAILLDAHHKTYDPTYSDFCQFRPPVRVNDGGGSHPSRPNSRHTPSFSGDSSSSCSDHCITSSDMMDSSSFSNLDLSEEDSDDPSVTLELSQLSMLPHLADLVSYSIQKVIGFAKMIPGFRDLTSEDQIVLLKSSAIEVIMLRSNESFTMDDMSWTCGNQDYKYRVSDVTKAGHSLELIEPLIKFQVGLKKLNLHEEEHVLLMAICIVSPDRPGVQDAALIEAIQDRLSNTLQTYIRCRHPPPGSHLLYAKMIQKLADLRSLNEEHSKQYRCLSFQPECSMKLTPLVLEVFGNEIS

The target in experiment [9] is Retinoic acid receptor RXR-alpha (Homo sapiens) (UniProt P19793). Description: qHTS assay for small molecule agonists of retinoid X receptor alpha signaling (AID 588544; calls by dose curve;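 note: 0% = DMSO basal wells and 100% = reference agonist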).
Chain of Retinoic acid receptor RXR-alpha (Homo sapiens) (P19793 whole entry, looked up): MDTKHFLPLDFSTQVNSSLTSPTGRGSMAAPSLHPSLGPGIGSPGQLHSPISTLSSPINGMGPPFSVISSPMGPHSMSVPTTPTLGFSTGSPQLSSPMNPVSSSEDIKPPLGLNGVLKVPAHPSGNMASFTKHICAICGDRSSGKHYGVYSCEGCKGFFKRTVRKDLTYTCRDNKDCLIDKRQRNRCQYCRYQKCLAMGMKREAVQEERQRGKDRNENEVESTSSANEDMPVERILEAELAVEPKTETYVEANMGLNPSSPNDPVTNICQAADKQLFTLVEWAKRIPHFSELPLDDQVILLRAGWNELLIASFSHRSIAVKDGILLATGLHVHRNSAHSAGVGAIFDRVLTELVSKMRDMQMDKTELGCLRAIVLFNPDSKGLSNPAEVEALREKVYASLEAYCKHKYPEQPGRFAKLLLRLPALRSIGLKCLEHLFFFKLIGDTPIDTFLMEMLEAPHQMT
Experiment [10] deals with Thyroid hormone receptor beta (Homo sapiens) (UniProt P10828). As to the kind of experiment: qHTS assay for small molecule agonists of thyroid hormone receptor beta signaling (AID 588545; calls by dose curve). In a few lines: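 Cells (2500/well) were seeded, incubated 4 hrs at 37 C, dosed with a compound series, incubated 18 hrs, loaded with CCF4 dye for 2 hrs at RT, then read for fluorescence. Data were scaled between DMSO (0%) and 10 nM T3 (100%).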
Chain of Thyroid hormone receptor beta (Homo sapiens) (P10828 whole entry, looked up): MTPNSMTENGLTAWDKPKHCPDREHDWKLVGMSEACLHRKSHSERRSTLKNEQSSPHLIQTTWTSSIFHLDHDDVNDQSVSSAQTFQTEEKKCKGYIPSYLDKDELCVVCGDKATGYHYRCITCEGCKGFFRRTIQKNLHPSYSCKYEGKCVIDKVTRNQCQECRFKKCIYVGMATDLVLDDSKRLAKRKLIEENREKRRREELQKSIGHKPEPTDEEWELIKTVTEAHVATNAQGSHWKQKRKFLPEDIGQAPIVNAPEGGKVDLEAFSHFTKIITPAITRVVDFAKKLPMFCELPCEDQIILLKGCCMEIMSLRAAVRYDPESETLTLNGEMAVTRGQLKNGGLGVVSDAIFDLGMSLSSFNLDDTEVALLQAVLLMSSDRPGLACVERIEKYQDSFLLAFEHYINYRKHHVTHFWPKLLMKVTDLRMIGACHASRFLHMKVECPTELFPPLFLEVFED

Experiment [11] deals with Retinoic acid receptor RXR-alpha (Homo sapiens) (UniProt P19793). As to the kind of experiment: qHTS assay for small molecule antagonists of retinoid X receptor alpha signaling (AID 588546; active = well fitted inhibition curve with a large enough effect in the signal ratio, with a control signal flat, not every such curve was filed as active; the % refers to the signal ratio;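 note: cells stimulated with 9-cis-retinoic acid as agonist; % is set by controls: 0 for no effect and ±100 for the full control effect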). To be noted: HEK293T RXRa-UAS-bla, beta-lactamase ratio, antagonist mode. In a few lines:
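Beta-lactamase reporter inhibition, read as CCF4 fluorescence ratio (ex 405, em 460/530 nm) after 2 h at RT. HEK293T UAS-bla cells, 2500/well, were stimulated with 9-cis-RA at 500 or 100 nM final alongside test compound for 18 h at 37 C.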

Experiment [12] addresses Thyroid hormone receptor beta (Homo sapiens) (UniProt P10828). Description: qHTS assay for small molecule antagonists of thyroid hormone receptor beta signaling (AID 588547; active = well fitted inhibition curve with a large enough effect in the signal ratio, with a control signal flat, not every such curve was filed as active; the % refers to the signal ratio;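 note: cells stimulated with 0.4 nM T3 agonist during compound exposure; series mostly up to about 77 µM; % is set by controls: 0 for no effect and ±100 for the full control effect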). The conditions noted are these: TR-UAS-bla HEK293, beta-lactamase ratio, antagonist mode, 18 h. In a few lines: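 Inhibition of T3-driven (0.4nM final) beta-lactamase reporter activity was measured over 0.59 nM to 92 uM compound after 18 h at 37 C. The cells were GripTite HEK293 TR-UAS-bla in charcoal/dextran-stripped serum, with CCF4 ratio read-out and IC50 from Hill fits.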

Experiment [13] in a line: qHTS assay for small molecule activators of the nuclear factor-kappa B (NF-kB) signaling pathway (AID 651749; active = well fitted activation curve with a large enough effect in the signal ratio; the % refers to the signal ratio; note: series mostly up to about 77 µM; % of control where 0% means no effect). To be noted: NF-kB-bla ME-180 cells, beta-lactamase FRET ratio, 16 h; stronger effect = higher value. In a few lines: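 Readout: beta-lactamase reporter driven by an NF-kB response element, detected fluorescently as loss of FRET. Cells were the ME-180 line, treated 16 hr at 37C with pin-transferred compound.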

Experiment [14] in a line: qHTS assay for cell viability of HEK293 cells (AID 743288). Note: % is set by controls: 0 for no effect and ±100 for the full control effect; nearly all actives have a fitted effect of over 50% in size. To be noted: ATP luminescence (CellTiter-Glo), 18 h, stronger effect = lower value. The procedure, abridged:
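Luminescent ATP quantitation served as the viability read-out. Cells (parental HEK293, 2,000/well) received compounds after at least 5 h at 37 C and were exposed for 18 h before a 30 min room-temperature reagent step.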

The nature of experiment [15]: Cell Viability - LYMP2-002 (AID 977).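 Note: series mostly up to about 92 µM; compound exposure lasted 24 h at 37 °C; plate controls were DMSO only for no effect and 92 µM tetraoctylammonium bromide for full effect.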 The procedure, abridged: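 Cytotoxicity is scored as concentration-dependent loss of cellular ATP in a human lymphoblastoid line after 24 hr compound treatment at 37 C. AC50 is obtained by modelling concentration-response data with the Hill equation.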
A short description of experiment [16]: qHTS assay for small molecule agonists of the antioxidant response element (ARE) signaling pathway (AID 651741; active = well fitted activation curve with a large enough effect in the signal ratio; the % refers to the signal ratio; note: % of control where 0% means no effect). In a few lines: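 Quantitative HTS in HepG2 cells stably expressing an ARE-beta-lactamase reporter; 16 h compound exposure at 37 C, followed by 2 h room-temperature incubation with LiveBLAzer B/G FRET substrate and fluorescence measurement.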
The nature of experiment [17]: qHTS assay for small molecule disruptors of the mitochondrial membrane potential - 5 hr assay (AID 651755; calls by dose curve; note: % is set by controls: 0 for no effect and ±100 for the full control effect; nearly all actives have a fitted effect of over 40% in size). The procedure, abridged:
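HepG2, 2,000 cells/well, overnight attach; cpd or DMSO 5 hr, 37C/5% CO2; Mito-MPS 30 min 37C; fluor 490/535 + 540/590 nm.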

The target of experiment [18] is Nuclear receptor ROR-gamma (Homo sapiens) (UniProt P51449). As to the kind of experiment: qHTS assay for small molecule antagonists of the retinoid-related orphan receptor gamma (ROR-gamma) signaling pathway (AID 651802).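 Note: luciferase reporter luminescence driven by ROR response element; series mostly up to about 92 µM; % is set by controls: 0 for no effect and ±100 for the full control effect; nearly all actives have a fitted effect of over 60% in size.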 In a few lines: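 CHO cells with TET-inducible ROR-gamma and RORE-luciferase reporter, dosed then doxycycline-induced. After 16 h at 37C, One-Glo luminescence read; decreased signal indicates antagonism.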
Chain of Nuclear receptor ROR-gamma (Homo sapiens) (P51449 whole entry, looked up): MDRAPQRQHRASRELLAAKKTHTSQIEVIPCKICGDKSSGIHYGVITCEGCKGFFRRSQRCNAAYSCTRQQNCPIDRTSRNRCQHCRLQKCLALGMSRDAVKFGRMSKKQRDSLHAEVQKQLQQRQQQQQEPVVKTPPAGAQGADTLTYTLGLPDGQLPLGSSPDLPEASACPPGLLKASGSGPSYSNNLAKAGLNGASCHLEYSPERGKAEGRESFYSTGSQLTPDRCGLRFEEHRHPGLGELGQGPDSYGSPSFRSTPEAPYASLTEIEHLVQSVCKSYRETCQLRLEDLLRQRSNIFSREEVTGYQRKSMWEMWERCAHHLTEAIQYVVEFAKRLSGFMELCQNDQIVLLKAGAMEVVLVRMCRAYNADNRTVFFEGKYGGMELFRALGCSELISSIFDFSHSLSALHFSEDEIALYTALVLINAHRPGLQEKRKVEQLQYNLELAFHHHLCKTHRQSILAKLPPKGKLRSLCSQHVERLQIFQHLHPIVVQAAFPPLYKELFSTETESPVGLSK

The structures appear in SMILES notation. “And” between values parts separate entries of the source, which are not always exact repeats. Equal values may be shown once. Inconclusive results are not listed. The source made the active and inactive calls. Unless noted, calls come from the whole dose curve; as a rule, active = well fitted curve in the direction sought with a large enough effect; inconclusive = small, poorly fitted or top-dose-only effect, or another doubt; inactive = no such curve, though single readings can be large; an effect the other way counts as inactive or inconclusive.

Chain of Glucocorticoid receptor (Homo sapiens) (P04150 whole entry, looked up): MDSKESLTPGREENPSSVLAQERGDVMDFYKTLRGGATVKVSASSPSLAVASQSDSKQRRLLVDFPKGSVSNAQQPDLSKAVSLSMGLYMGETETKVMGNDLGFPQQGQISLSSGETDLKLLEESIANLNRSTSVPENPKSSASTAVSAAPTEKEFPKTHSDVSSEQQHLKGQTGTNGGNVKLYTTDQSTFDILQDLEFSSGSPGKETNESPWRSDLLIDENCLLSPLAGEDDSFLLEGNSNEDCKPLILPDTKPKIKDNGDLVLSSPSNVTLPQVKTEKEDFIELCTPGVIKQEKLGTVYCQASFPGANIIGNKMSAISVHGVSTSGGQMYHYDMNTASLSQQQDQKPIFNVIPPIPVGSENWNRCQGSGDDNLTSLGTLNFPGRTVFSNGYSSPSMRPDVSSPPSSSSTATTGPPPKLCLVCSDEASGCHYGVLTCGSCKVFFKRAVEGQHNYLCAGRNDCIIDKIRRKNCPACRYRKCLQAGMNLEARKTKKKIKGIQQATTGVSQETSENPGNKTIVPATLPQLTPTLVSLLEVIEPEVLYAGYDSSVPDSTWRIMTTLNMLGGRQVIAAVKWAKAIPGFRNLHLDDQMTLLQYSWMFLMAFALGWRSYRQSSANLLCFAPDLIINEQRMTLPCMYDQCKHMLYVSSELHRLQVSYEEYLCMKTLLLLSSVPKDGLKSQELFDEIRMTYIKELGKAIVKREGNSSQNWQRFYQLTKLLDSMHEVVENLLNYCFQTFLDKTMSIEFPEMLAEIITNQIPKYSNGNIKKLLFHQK

For the compound `C[N+](=O)[O-]`, the outcome in experiment [1], in [8] and in experiment [9] was inactive. Further, the Potency result in experiment [2], in experiment [3], in experiment [4], in experiment [5] and in experiment [10] was “inactive” throughout. For the same compound, the activation in experiment [6] was -0.802% (inactive); in experiment [13] it was -0.658% (inactive). The max response in [7] was 3.34%; in [11], 4.36% (inactive); in [14], 4.12% (inactive). In [12], the activity change % (negative = inhibition) was -5.27% (inactive).
For `c1ccc(NNc2ccccc2)cc1`, the outcome in [1], in [8] and in experiment [9] was inactive. Besides, the Potency entry in experiment [2], in experiment [3], in [4], in [15], in [5] and in [16] was “inactive” throughout. Moreover, the Potency entry in [17] and in experiment [18] was “inactive” throughout. Further, the activation is 1.14% (inactive) and -8.47% (inactive) in experiment [6]; 0.182% (inactive) and 3.71% (inactive) in experiment [13]. Besides, the max response is 13.2% and 5.7% in [7]; 1.29% (inactive) and 6.1% (inactive) in experiment [11]; 2.88% (inactive) and -1.77% (inactive) in experiment [14]. For the same compound, in experiment [12], the activity change % (negative = inhibition) was 8.59% (inactive).
